Inconclusive results are not listed. Activity calls are given as the source filed them. Calls follow the shape of the dose curve; as a rule, active = well fitted curve in the direction sought with a large enough effect; inconclusive = small, poorly fitted or top-dose-only effect, or another doubt; inactive = no such curve, though single readings can be large; an effect the other way counts as inactive or inconclusive.
How the values were obtained:
[1] = target: Rap guanine nucleotide exchange factor 3 (Homo sapiens) (UniProt O95398); experiment: Confirmatory qHTS for antagonist of cAMP-regulated guanine nucleotide exchange factor 3 (EPAC1) (AID 1645880); conditions: EPAC1 Rap1B-BODIPY-GDP exchange, fluorescence; activity, negative = inhibition: at 115 µM (top of the series); also: nearly all actives have a fitted effect of over 55% in size; also: potency is read from the fitted curve at half-maximal effect;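 as to activity, negative = inhibition: plate controls were DMSO only for no effect and full effect of the ATA control for full effect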
Outline: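 Nucleotide exchange uses 100 nM EPAC1, 250 nM RAP1B-BODIPY-GDP and 50 uM GDP, with compounds in a concentration-titration series. After 5 min at room temperature, fluorescence (480 nm ex/540 nm em) is read every 5 min for 30 min. Data are normalized to control ATA and DMSO.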

[2] = target: Rap guanine nucleotide exchange factor 3 (Homo sapiens) (UniProt O95398); experiment: Confirmatory qHTS for agonist of cAMP-regulated guanine nucleotide exchange factor 3 (EPAC1) (AID 1645881); also: nearly all actives have a fitted effect of over 75% in size; also: potency is read from the fitted curve at half-maximal effect;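 as to activation: EPAC1 catalysed release of BODIPY-GDP from Rap1B seen as fluorescence loss; 100% = effect of cAMP agonist control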
[3] = target: Rap guanine nucleotide exchange factor 4 (Homo sapiens) (UniProt Q8WZA2); experiment: Confirmatory qHTS for agonist of cAMP-regulated guanine nucleotide exchange factor 4 (EPAC2) (AID 1645884);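 also: nucleotide exchange releases bodipy-GDP from Rap1 and this lowers its fluorescence; % is scaled to controls: 0 for no effect and ±100 for the full control effect; nearly all actives have a fitted effect of over 65% in size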
[4] = target: Rap guanine nucleotide exchange factor 4 (Homo sapiens) (UniProt Q8WZA2); experiment: Confirmatory qHTS for antagonist of cAMP-regulated guanine nucleotide exchange factor 4 (EPAC2) (AID 1645885); also: nearly all actives have a fitted effect of over 25% in size; also: potency is read from the fitted curve at half-maximal effect; as to activity change, negative = inhibition: % is scaled to controls: 0 for no effect and ±100 for the full control effect
[5] = target: Rap guanine nucleotide exchange factor 3 (Homo sapiens) (UniProt O95398); experiment: Counterscreen qHTS for antagonist of cAMP-regulated guanine nucleotide exchange factor 3 (EPAC1) (AID 1645888);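 also: fluorescence loss as bound BODIPY-GDP is released from Rap1B; % of control where 0% means no effect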
Outline: (§1)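 Rap1B-BODIPY-GDP 250 nM + GDP 50 uM; cpds 7-pt, final 9.74 nM–152 uM (activator mode) or from 7.32 nM upwards (inhibitor mode); RT; FI 480/540 nm at 5 and 30 min, then ± cAMP, reread.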

[6] = target: Rap guanine nucleotide exchange factor 3 (Homo sapiens) (UniProt O95398); experiment: Counterscreen qHTS for agonist of cAMP-regulated guanine nucleotide exchange factor 3 (EPAC1) (AID 1645889); also: nearly all actives have a fitted effect of over 40% in size; also: potency is read from the fitted curve at half-maximal effect; as to activation: % of control where 0% means no effect
Outline: as §1

Chain of Rap guanine nucleotide exchange factor 3 (Homo sapiens) (O95398 whole entry, looked up): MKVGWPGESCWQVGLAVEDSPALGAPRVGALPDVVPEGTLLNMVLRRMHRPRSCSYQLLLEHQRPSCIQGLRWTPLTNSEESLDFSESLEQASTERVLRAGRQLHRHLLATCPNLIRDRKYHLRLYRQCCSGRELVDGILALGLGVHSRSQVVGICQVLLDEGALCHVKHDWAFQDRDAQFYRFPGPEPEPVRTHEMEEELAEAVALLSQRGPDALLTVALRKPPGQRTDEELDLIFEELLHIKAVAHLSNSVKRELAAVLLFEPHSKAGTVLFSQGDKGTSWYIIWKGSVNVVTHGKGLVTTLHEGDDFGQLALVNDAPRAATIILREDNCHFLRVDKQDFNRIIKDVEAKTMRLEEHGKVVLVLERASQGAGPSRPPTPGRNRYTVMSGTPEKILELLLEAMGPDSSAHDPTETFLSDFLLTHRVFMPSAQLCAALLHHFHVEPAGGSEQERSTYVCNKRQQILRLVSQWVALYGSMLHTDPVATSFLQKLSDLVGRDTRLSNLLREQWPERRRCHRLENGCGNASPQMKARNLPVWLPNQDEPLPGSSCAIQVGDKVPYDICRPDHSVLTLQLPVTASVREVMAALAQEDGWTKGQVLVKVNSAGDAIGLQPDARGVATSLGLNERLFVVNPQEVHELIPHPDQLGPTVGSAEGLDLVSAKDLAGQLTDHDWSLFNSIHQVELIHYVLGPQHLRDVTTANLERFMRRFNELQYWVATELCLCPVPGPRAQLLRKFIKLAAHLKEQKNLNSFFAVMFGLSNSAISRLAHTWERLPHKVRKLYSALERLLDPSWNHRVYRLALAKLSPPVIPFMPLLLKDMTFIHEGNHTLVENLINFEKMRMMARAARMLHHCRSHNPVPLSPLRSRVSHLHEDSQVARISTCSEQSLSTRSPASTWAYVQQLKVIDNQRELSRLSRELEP
Chain of Rap guanine nucleotide exchange factor 4 (Homo sapiens) (Q8WZA2 whole entry, looked up): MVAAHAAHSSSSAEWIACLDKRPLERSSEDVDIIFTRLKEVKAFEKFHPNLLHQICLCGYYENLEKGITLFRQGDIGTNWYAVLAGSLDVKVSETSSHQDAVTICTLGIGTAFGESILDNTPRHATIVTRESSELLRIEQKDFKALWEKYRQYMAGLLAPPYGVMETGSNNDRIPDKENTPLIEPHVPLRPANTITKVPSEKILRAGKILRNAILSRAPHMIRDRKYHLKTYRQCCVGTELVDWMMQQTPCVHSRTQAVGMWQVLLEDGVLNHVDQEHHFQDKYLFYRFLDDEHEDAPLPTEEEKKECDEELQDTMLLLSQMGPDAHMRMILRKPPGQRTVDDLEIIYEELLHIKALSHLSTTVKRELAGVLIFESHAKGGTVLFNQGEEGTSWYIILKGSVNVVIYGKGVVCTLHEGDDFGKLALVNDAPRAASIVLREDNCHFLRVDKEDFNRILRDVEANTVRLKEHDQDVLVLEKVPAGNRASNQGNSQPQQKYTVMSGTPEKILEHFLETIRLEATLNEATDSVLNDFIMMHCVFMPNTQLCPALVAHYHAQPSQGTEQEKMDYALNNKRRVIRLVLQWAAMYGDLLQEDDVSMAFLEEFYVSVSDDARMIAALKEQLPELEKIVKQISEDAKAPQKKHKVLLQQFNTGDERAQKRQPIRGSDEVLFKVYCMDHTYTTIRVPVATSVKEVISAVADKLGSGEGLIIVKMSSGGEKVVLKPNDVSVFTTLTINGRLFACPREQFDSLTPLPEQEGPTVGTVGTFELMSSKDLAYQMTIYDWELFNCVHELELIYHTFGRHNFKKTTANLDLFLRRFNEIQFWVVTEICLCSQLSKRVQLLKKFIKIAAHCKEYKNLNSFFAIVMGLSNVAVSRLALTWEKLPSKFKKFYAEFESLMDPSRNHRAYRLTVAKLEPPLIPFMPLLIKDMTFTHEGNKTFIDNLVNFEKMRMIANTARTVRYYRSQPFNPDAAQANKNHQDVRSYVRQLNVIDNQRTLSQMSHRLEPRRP

CCOc1cc2c3c(c1)C(C)=CC(C)(C)N3C(=O)C2=O
inactive: Potency [1] | Potency [2] | activation [3] -1.35% [at 17.1 µM, percent relative to cAMP agonist control] | Potency [4] | activity change, negative = inhibition [5] -14.8% [at 30.8 µM] | activation [6] 25% [at 30.8 µM]

Cn1cccc1/C=C1\CCC/C(=C\c2cccn2C)C1=O
inactive: Potency [2] | Potency [3] | Potency [5]
active: Potency [1] 75.7 µM | Potency [4] 75.7 µM | Potency [6] 39.8 µM

COC(=O)c1ccc2nc(-c3ccccc3)c(Cc3ccccc3C(F)(F)F)n2c1
active: Potency [4] 0.757 µM
inactive: Potency [1] | Potency [2] | Potency [3] | Potency [5] | Potency [6]

Cc1ccc(NC(=O)CN2C(=O)C(c3ccc(C(C)(C)C)cc3)=NC2(C)C)cc1
inactive: Potency [1] | Potency [2] | Potency [3] | Potency [4] | Potency [5] | Potency [6]

O=C(NCc1ccco1)c1sc(=S)n2c1[nH]c(=O)c1ccccc12
active: Potency [1] 14.1 µM
inactive: Potency [2] | activation [3] 1.94% [at 17.1 µM, percent relative to cAMP agonist control] | Potency [4] | activity change, negative = inhibition [5] 3.28% [at 30.8 µM] | activation [6] -8.6% [at 30.8 µM]

COc1ccc(N(C(=O)c2ccco2)S(=O)(=O)c2cc(OC)ccc2OC)cc1
inactive: Potency [1] | Potency [2] | Potency [3] | Potency [4] | Potency [5] | Potency [6]

O=C(Nc1ncccc1O)c1ccc2c(c1)OCCO2
inactive: Potency [1] | Potency [2] | activation [3] 2.78% [at 17.1 µM, percent relative to cAMP agonist control] | Potency [4] | activity change, negative = inhibition [5] 6.79% [at 30.8 µM] | activation [6] 22.4% [at 30.8 µM]

CCCN1C(=O)c2[nH]nc(-c3cccc(OC)c3)c2C1c1ccccn1 (stereo unspecified)
inactive: Potency [1] | Potency [2] | Potency [3] | outcome [4] inactive [at 12.7 µM] | Potency [5] | Potency [6]

O=c1c(-c2ccc(F)cc2)[n+]([O-])c2ccccc2n1OCc1ccccn1
inactive: Potency [1] | Potency [2] | activation [3] -8.77% [at 17.1 µM, percent relative to cAMP agonist control] | Potency [4] | activity change, negative = inhibition [5] 1.53% [at 30.8 µM] | activation [6] 6.02% [at 30.8 µM]

O=C(C1=C(O)C(=O)N(c2nc3ccc(Cl)cc3s2)C1c1ccco1)c1ccco1 (stereo unspecified)
inactive: Potency [2] | Potency [3] | Potency [4] | Potency [5] | Potency [6]
active: Potency [1] 16.9 µM

Fc1ccc(-c2ccc3nccn3c2)cc1Cl
inactive: Potency [1] | Potency [2] | activation [3] 2.32% [at 17.1 µM, percent relative to cAMP agonist control] | Potency [4] | activity change, negative = inhibition [5] -1.11% [at 30.8 µM] | activation [6] 10.1% [at 30.8 µM]

Cc1ccc(C(=O)Nc2ccccc2[N+](=O)[O-])cc1S(=O)(=O)N1CCOCC1
inactive: Potency [1] | Potency [2] | Potency [3] | Potency [4] | Potency [5] | Potency [6]

CCc1ccc(NC(=O)CSc2nc(-c3ccccc3)c(C#N)c(=O)[nH]2)cc1
inactive: Potency [2] | Potency [3] | outcome [4] inactive [at 12.7 µM] | Potency [5] | Potency [6]
active: Potency [1] 75.7 µM

COc1cc(/C=C(\C#N)c2nc3ccc(C)cc3[nH]2)cc([N+](=O)[O-])c1O
inactive: Potency [2] | Potency [3] | Potency [5] | Potency [6]
active: Potency [1] 33.8 µM | Potency [4] 75.7 µM

CC(OC(=O)CC1CCCCC1)C(=O)Nc1ccc(S(N)(=O)=O)cc1 (stereo unspecified)
inactive: Potency [1] | Potency [2] | activation [3] 2.89% [at 17.1 µM, percent relative to cAMP agonist control] | Potency [4] | activity change, negative = inhibition [5] -10.1% [at 30.8 µM] | activation [6] 15.8% [at 30.8 µM]

COc1ccc2nc3oc(C(=O)Nc4cccc(C(F)(F)F)c4)cc3cc2c1
inactive: Potency [1] | Potency [2] | Potency [3] | Potency [4] | Potency [5] | Potency [6]

O=S(=O)(O)c1cccc(N=Nc2c(O)ccc3ccccc23)c1
inactive: Potency [2] | Potency [3] | Potency [5] | Potency [6]
active: Potency [1] 37.9 µM | Potency [4] 23.9 µM

O=C(CNC(=O)c1sc2ccccc2c1Cl)NCc1cccc(C(F)(F)F)c1
inactive: Potency [1] | Potency [2] | Potency [3] | Potency [4] | Potency [5] | Potency [6]

COc1ccc(C2c3ccsc3CCN2C(C)=O)cc1 (stereo unspecified)
inactive: Potency [1] | Potency [2] | Potency [3] | Potency [4] | Potency [5] | Potency [6]

Cc1ccn2c(=O)c(NC(=O)c3ccc(Br)o3)c(C)nc2c1
inactive: Potency [1] | Potency [2] | activation [3] 4.58% [at 17.1 µM, percent relative to cAMP agonist control] | Potency [4] | activity change, negative = inhibition [5] -1.7% [at 30.8 µM] | activation [6] -2.62% [at 30.8 µM]

Cc1ccc(Nc2ccc(N3CCN(C(=O)c4ccc([N+](=O)[O-])cc4)CC3)nn2)cc1
inactive: Potency [1] | Potency [2] | Potency [3] | Potency [4] | Potency [5] | Potency [6]

O=C1CCc2cc(NS(=O)(=O)c3ccc([N+](=O)[O-])cc3)cc3c2N1CC3
inactive: Potency [1] | Potency [2] | Potency [3] | Potency [4] | Potency [5] | Potency [6]

COc1ccc(CCNC2CC(=O)N(CCc3ccc(OC)c(OC)c3)C2=O)cc1 (stereo unspecified)
inactive: Potency [1] | Potency [2] | activation [3] 4.7% [at 17.1 µM, percent relative to cAMP agonist control] | Potency [4] | activity change, negative = inhibition [5] -1.61% [at 30.8 µM] | activation [6] 8.52% [at 30.8 µM]

O=c1[nH][nH]c(-c2ccccc2O)c1C(C[N+](=O)[O-])c1ccc(Cl)cc1Cl (stereo unspecified)
inactive: Potency [1] | Potency [2] | Potency [3] | Potency [4] | Potency [5] | Potency [6]

COc1ccc(NC(=O)CCCSc2nc(-c3ccco3)cc(C(F)(F)F)n2)cc1
inactive: Potency [1] | Potency [2] | Potency [3] | Potency [4] | Potency [5] | Potency [6]

Cc1nnc(SCc2nnc(-c3ccc(Cl)cc3)o2)n1-c1ccccc1
inactive: Potency [1] | Potency [2] | Potency [3] | Potency [4] | Potency [5] | Potency [6]

CCN1CCN(c2ccc(S(=O)(=O)N3CCOCC3)cc2NC(=O)c2cc(Cl)nc3ccccc23)CC1
inactive: Potency [1] | Potency [2] | activation [3] 4.04% [at 17.1 µM, percent relative to cAMP agonist control] | Potency [4] | activity change, negative = inhibition [5] 7.51% [at 30.8 µM] | activation [6] 5.03% [at 30.8 µM]

CC(OC(=O)/C(C#N)=C/c1ccc(N(C)C)cc1)C(=O)N(C)c1ccccc1 (stereo unspecified)
active: Potency [2] 50.1 µM
inactive: Potency [1] | activation [3] 3.03% [at 17.1 µM, percent relative to cAMP agonist control] | Potency [4] | activity change, negative = inhibition [5] -2.82% [at 30.8 µM] | activation [6] 20.3% [at 30.8 µM]

O=S(=O)(N/N=C/c1cccnc1)c1ccc(Cl)c(Cl)c1
inactive: Potency [1] | Potency [2] | activation [3] 4.19% [at 17.1 µM, percent relative to cAMP agonist control] | Potency [4] | activity change, negative = inhibition [5] -14.7% [at 30.8 µM] | activation [6] 6.45% [at 30.8 µM]

CCc1nc2c(OCc3ccc(C(=O)N(C)C)cc3)cccn2c1N(C)C(=O)c1ccc(C)cc1
inactive: Potency [1] | Potency [2] | activation [3] 2.55% [at 17.1 µM, percent relative to cAMP agonist control] | Potency [4] | activity change, negative = inhibition [5] -28.5% [at 30.8 µM] | activation [6] 21.1% [at 30.8 µM]

CCCCc1nc(SCCOC)c2c(=O)n(C)c(=O)n(C)c2n1
inactive: Potency [1] | Potency [2] | activation [3] 4.93% [at 17.1 µM, percent relative to cAMP agonist control] | Potency [4] | activity change, negative = inhibition [5] -15.9% [at 30.8 µM] | activation [6] -0.239% [at 30.8 µM]

CC[C@]12c3[nH]c4cc(-c5ccco5)ccc4c3CCN1C(=O)[C@@H](CC(=O)NCCCOC)C[C@@H]2C(=O)N1CCN(C(=O)C2CC2)CC1
inactive: Potency [1] | Potency [2] | activation [3] 9.39% [at 17.1 µM, percent relative to cAMP agonist control] | Potency [4] | activity change, negative = inhibition [5] -21.4% [at 30.8 µM] | activation [6] -1.13% [at 30.8 µM]

CCc1ccc(C(=O)c2cn(CC(=O)Nc3cccc(OC)c3)c3ccc(OC)cc3c2=O)cc1
active: Potency [1] 53.6 µM
inactive: Potency [2] | Potency [3] | Potency [4] | Potency [5] | Potency [6]

Cc1ccc(-n2nnnc2SCC(=O)NCC2(N3CCOCC3)CCCCC2)cc1
inactive: Potency [1] | Potency [2] | Potency [3] | Potency [4] | Potency [5] | Potency [6]

CCN(CC(=O)Nc1ccccc1OC)C(=O)c1ccc(N(C)S(=O)(=O)c2ccc(C)cc2)cc1
inactive: Potency [1] | Potency [2] | Potency [3] | Potency [4] | Potency [5] | Potency [6]

O=C(O)C1CC(=O)N(c2ccc(OCc3c(F)cccc3Cl)cc2)C1 (stereo unspecified)
inactive: Potency [1] | Potency [2] | Potency [3] | Potency [4] | Potency [5] | Potency [6]

C/C(=N\NS(=O)(=O)c1ccccc1)c1cc(Cl)cc(Cl)c1O
active: Potency [1] 33.8 µM | Potency [4] 21.3 µM
inactive: Potency [2] | Potency [3] | Potency [5] | Potency [6]

CCOC(=O)c1sc2nc(NC(=O)COc3ccccc3)sc2c1C
inactive: Potency [1] | Potency [2] | activation [3] 1.9% [at 17.1 µM, percent relative to cAMP agonist control] | Potency [4] | activity change, negative = inhibition [5] -6.87% [at 30.8 µM] | activation [6] 25% [at 30.8 µM]

COc1ccc(S(=O)(=O)NC(CCSC)C(=O)NC2CCCCC2)cc1 (stereo unspecified)
inactive: Potency [1] | Potency [2] | Potency [3] | Potency [4] | Potency [5] | Potency [6]

O=C(c1cc(-c2ccc(Cl)cc2)nc2ccccc12)N1CCC1
inactive: Potency [1] | Potency [2] | Potency [3] | Potency [4] | Potency [5] | Potency [6]

CC(C)c1nn2c(=O)cc(COC(=O)c3cccc(NC(=O)c4cccs4)c3)nc2s1
inactive: Potency [1] | Potency [2] | Potency [3] | Potency [4] | Potency [5] | Potency [6]

Reference: PubChem BioAssay (NCATS)
